Sampled rows, rich in hits. Any-hit rate of the full collection: about 3.5%.
KCNK9 block – KCNK9 potassium channel inhibitors, primary screen, HEK293 cells, thallium flux; Potassium channel subfamily K member 9 (Homo sapiens), Q9NPC2; FluxOR thallium flux fluorescence; stronger effect = lower value; B-score at 10 µM; 310,000 tested, 1.2% active; AID 488922, 2010;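 active = ratio B-score over 3 SD below the library mean, with starting fluorescence within 5 SD of its mean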;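 note: negative B-score means less thallium flux so channel inhibition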
Target sequence (Q9NPC2 whole entry, looked up): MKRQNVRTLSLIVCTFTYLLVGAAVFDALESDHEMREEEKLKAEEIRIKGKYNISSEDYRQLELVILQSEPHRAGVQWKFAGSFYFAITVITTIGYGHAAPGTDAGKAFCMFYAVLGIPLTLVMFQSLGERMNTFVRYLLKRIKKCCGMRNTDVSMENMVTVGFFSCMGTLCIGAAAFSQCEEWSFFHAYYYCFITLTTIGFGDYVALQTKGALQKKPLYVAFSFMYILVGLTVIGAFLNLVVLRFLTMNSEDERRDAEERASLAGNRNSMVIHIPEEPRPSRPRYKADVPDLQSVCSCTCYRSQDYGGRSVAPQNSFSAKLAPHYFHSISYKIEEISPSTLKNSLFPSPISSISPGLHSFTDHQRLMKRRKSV
KCNK3 block – human KCNK3 channel inhibitors, primary screen, CHO cells, FluxOR thallium flux, B-score; Potassium channel subfamily K member 3 (Homo sapiens), O14649; AID 602410, 2012; FluxOR fluorescence; stronger effect = lower value; 340,000 tested, 0.84% active; B-score at 10 µM;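 active = B-score under library mean minus 4 SD, starting fluorescence ratio at most library mean plus 5 SD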;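 note: more negative B-score means stronger inhibition of thallium flux through KCNK3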
Target sequence (O14649 whole entry, looked up): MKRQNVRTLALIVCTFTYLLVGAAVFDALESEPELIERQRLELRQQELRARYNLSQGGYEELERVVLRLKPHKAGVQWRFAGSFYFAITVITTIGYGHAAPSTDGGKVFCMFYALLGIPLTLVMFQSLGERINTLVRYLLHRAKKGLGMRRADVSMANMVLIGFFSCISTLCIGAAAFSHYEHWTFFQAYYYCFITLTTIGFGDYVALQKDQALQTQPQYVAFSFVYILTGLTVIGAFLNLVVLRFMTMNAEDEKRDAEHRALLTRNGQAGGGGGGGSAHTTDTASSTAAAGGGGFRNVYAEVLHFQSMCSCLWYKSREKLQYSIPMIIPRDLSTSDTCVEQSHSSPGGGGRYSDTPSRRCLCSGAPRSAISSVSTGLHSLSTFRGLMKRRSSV
ANO1 activ – TMEM16A chloride channel activators or potentiators, primary screen, cell-based, HTS | Anoctamin-1 (Mus musculus), Q8BHY3 | HEK293 TMEM16A/YFP-H148Q/I152L, iodide quench fluorescence; stronger effect = lower value | B-score at 10 µM | 340,000 tested, 0.3% active | AID 623877, 2012;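 active = fluorescence-ratio B-score plate-corrected deviation score at least 3 library SD below zero, with starting fluorescence score within 5 deviations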;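 note: channel opened by trigger with iodide after compound preincubation; score built on the fluorescence ratio of max minus min over baseline; more negative score means more quench and so TMEM16A activation or potentiation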
ANO1 block – TMEM16A chloride channel inhibitors, primary screen, cell-based, HTS | Anoctamin-1 (Mus musculus), Q8BHY3 | normalized B-score (activity score, 25-100; higher = stronger inhibition) at 10 µM | AID 588511, 2011 | 310,000 tested, 1.2% active | HEK293 TMEM16A/YFP iodide influx fluorescence, ionomycin;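 active = ratio plate-corrected score three or more library SD toward inhibition, starting fluorescence score within five deviations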;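 note: score derived from kinetic fluorescence span divided by baseline fluorescence per well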
Kir21 inh – inhibitors of mouse Kir2.1 inward-rectifier potassium channel | Inward rectifier potassium channel 2 (Mus musculus), P35561 | HEK293-Kir2.1, FluxOR thallium flux fluorescence; stronger effect = lower value | B-score at 10 µM | 310,000 tested, 0.85% active | AID 1672, 2009;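 active = fluorescence ratio B-score at or below minus 3 SD of library scores, with starting-brightness B-score within 2 SD, cut at about -4.2 in these data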;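 note: channel flux triggered by added potassium and thallium sulfate stimulus; B-score of peak minus minimum fluorescence over baseline after thallium stimulus; more negative B-score means stronger Kir2.1 block with less thallium influx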
TMEM16A reconf – TMEM16A chloride channel inhibitors, confirmation, cell-based, re-confirmation; shares compounds with ANO1 block; HEK293 TMEM16A/YFP-H148Q, iodide quench fluorescence; ionomycin added to raise cell calcium; inhibition, % at 10 µM; 2,300 tested, 39% active;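 active = mean duplicate percent inhibition, scaled so buffer wells are 0 and the reference blocker 100, over three buffer SD above buffer mean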
TMEM16A Ca cntr – calcium mobilization in TMEM16A/YFP HEK293 cells, confirmation, counter-screen for TMEM16A inhibitor project. 2,300 tested, 2% active. Fluo4 calcium mobilization. shares compounds with ANO1 block. AID 652231, 2013. calcium response (% of ionomycin), % at 10 µM;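 active = duplicate-averaged calcium signal over 20% of the ionomycin maximum, relative to buffer baseline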;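 note: each well's signal is peak minus trough fluorescence divided by its pre-addition baseline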
Parental YFP cnt – iodide YFP quench changes in parental YFP-HEK293, counter-screen for TMEM16A inhibitor project, cell-based; shares compounds with ANO1 block; ionomycin; YFP ratio F(max-min)/F0 at 10 µM; 2,300 tested, under 10 active;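 active = yellow fluorescent protein signal ratio exceeding the buffer control mean by over 5 SD of those controls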;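 note: ratio is mean of duplicate wells from kinetic YFP trace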
ClC-1 rat inh – ClC-1 chloride channel inhibition, selectivity assay for TMEM16A inhibitor project, cell-based, voltage-dependent ClC-1; shares compounds with ANO1 block; CHO ClC-1-YFP, iodide influx fluorescence quench; iodide control reads 0, buffer control 100; ratio percent, % at 10 µM; 2,300 tested, under 10 active;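 active = duplicate-mean ratio percent above the mean of iodide-only control wells, which defines zero, plus 5 of their SD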;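 note: higher percent means stronger block of ClC-1 iodide influx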
Of the large screens only hits and unclear results are named; the others gave an inactive call (follow-up assays come after a bar, where shown).

CCN(c1ccccc1)S(=O)(=O)c1cc(NC(=O)Nc2ccccc2C#N)ccc1Cl	ANO1 block 25 | TMEM16A reconf inactive | TMEM16A Ca cntr inactive | Parental YFP cnt inactive | ClC-1 rat inh inactive
CC/C(C)=N\N=C\c1c(O)n(CC)c2cc(C3=NNC(=O)CC3)ccc12	none
c1ccc(-c2csc3ncnc(N4CCOCC4)c23)cc1	none
COc1ccc(C2(CNC(=O)c3cccc([N+](=O)[O-])c3)CCOCC2)cc1	none
Cc1c(NC(=O)OCCNC(=O)COc2c(Cl)cccc2Cl)sc(=S)n1C	none
COc1ccc(-c2nc(S(=O)(=O)c3ccccc3)c(NCCCN3CCOCC3)o2)cc1	none (no result: KCNK9 block, ANO1 block, Kir21 inh)
O=C(Nc1ccc(Cl)cc1)NC1CCCCC1Cc1ccco1 (stereo not drawn)	ANO1 block 100 | TMEM16A reconf 42% | TMEM16A Ca cntr inactive | Parental YFP cnt inactive | ClC-1 rat inh inactive
Oc1c(C(Nc2cccc(C(F)(F)F)c2)c2ccncc2)ccc2cccnc12 (stereo not drawn)	none
CC(=O)c1c(C)[nH]c(C(=O)CSc2nc3ccc(C)cc3[nH]2)c1C	none | TMEM16A reconf inactive | TMEM16A Ca cntr inactive | Parental YFP cnt inactive | ClC-1 rat inh inactive
Cc1ccc(-n2nc3c(=O)n(C(C)C(=O)NCCC4=CCCCC4)nc(C)c3c2C)cc1 (stereo not drawn)	ANO1 block 25 | TMEM16A reconf inactive | TMEM16A Ca cntr inactive | Parental YFP cnt inactive | ClC-1 rat inh inactive
COCCN(C(=S)Nc1ccc(C(C)C)cc1)C(C)c1cccs1 (stereo not drawn)	ANO1 block 25 | TMEM16A reconf inactive | TMEM16A Ca cntr inactive | Parental YFP cnt inactive | ClC-1 rat inh inactive
COCCCN1CCN(C2Cc3ccccc3Sc3ccc(Cl)cc32)CC1 (stereo not drawn)	none
Cc1cc(C)cc(NC(=O)C2(c3ccccc3)CC2(Cl)Cl)c1 (stereo not drawn)	ANO1 block 25 | TMEM16A reconf inactive | TMEM16A Ca cntr inactive | Parental YFP cnt inactive | ClC-1 rat inh inactive
CCOc1ccc(OCC)c(NC(=O)CCn2c(=O)oc3ccccc32)c1	ANO1 block 100 | TMEM16A reconf inactive | TMEM16A Ca cntr inactive | Parental YFP cnt inactive | ClC-1 rat inh inactive
C=CCNCc1cccn1-c1sc2c(c1C#N)CCCC2	ANO1 block 25 | TMEM16A reconf inactive | TMEM16A Ca cntr inactive | Parental YFP cnt inactive | ClC-1 rat inh inactive
Cc1ccc(C)c(N2CCN(C(=O)CCc3nc(-c4ccc(F)cc4)no3)CC2)c1	none (no result: KCNK9 block, ANO1 activ, ANO1 block, Kir21 inh)
Cc1ccc(-n2c(C)cc(C(=O)COc3c(CO)cc(F)cc3CO)c2C)cc1C	ANO1 block 25, Kir21 inh -7.7 | TMEM16A reconf 32% | TMEM16A Ca cntr inactive | Parental YFP cnt inactive | ClC-1 rat inh inactive
NC(=O)C1CCN(CC(=O)Nc2ccccc2C(=O)NC2CC2)CC1	none (no result: KCNK9 block, ANO1 block, Kir21 inh)
C=CCn1c(COc2ccccc2)nnc1SCC(=O)Nc1ccc2c(c1)OCCO2	none
CCOC(=O)c1c(C)c(C(=O)N2CCN(C(=O)c3ccco3)CC2)c(C)n1C	ANO1 block 100 | TMEM16A reconf inactive | TMEM16A Ca cntr inactive | Parental YFP cnt inactive | ClC-1 rat inh inactive
CC(C)CC1CC(=O)OC1(C)C(=O)CSc1nc2ccccc2s1 (stereo not drawn)	ANO1 block 100 | TMEM16A reconf inactive | TMEM16A Ca cntr inactive | Parental YFP cnt inactive | ClC-1 rat inh inactive
COC(=O)c1cc(=O)n(CCc2ccc(OC)cc2)c(=Nc2ccc(F)c(Cl)c2)s1	none
O=C(N/N=C/c1sc(N2CCOCC2)nc1-c1ccccc1)c1cccc(S(=O)(=O)N2CCOCC2)c1	none | TMEM16A reconf inactive | TMEM16A Ca cntr inactive | Parental YFP cnt inactive | ClC-1 rat inh inactive
O=C(NNC(=S)Nc1ccccc1)c1cc(Br)ccc1Cl	ANO1 block 25 | TMEM16A reconf 18% | TMEM16A Ca cntr inactive | Parental YFP cnt inactive | ClC-1 rat inh inactive
Cn1c(=O)c2c(nc(NCCCO)n2C/C=C/c2ccccc2)n(C)c1=O	ANO1 block 100 | TMEM16A reconf inactive | TMEM16A Ca cntr inactive | Parental YFP cnt inactive | ClC-1 rat inh inactive
CN(Cc1ccco1)S(=O)(=O)c1nnc(NC(=O)c2cccc(Cl)c2)s1	ANO1 block 25 | TMEM16A reconf 26% | TMEM16A Ca cntr inactive | Parental YFP cnt inactive | ClC-1 rat inh inactive
O=C(COC(=O)c1cc(S(=O)(=O)N2CCOCC2)ccc1F)NCc1ccc2c(c1)OCO2	none (no result: KCNK9 block, ANO1 block, Kir21 inh)
COc1ccc(C2=NOC(C(=O)NC(C)C)C2)cc1 (stereo not drawn)	none
CSc1nnc(-c2cc3c(s2)-c2ccccc2CC3)o1	none (no result: KCNK9 block, Kir21 inh)
COc1cccc(NC(=O)CN2C(=O)c3cccnc3Oc3ccc(Cl)cc32)c1	none
CSc1ccccc1-c1nnc(-c2ccc(C)cc2)o1	ANO1 block 25 | TMEM16A reconf inactive | TMEM16A Ca cntr inactive | Parental YFP cnt inactive | ClC-1 rat inh inactive
COc1cc(C(=O)Nc2sc3c(c2C(=O)NCc2ccco2)CCCC3)cc(OC)c1OC	none
COCCN1C(=O)C(=O)/C(=C(/O)c2cccc(S(=O)(=O)N(C)C)c2)C12C(=O)N(C)c1ccccc12 (stereo not drawn)	none
CCOC(=O)c1[nH]c2ccc(Cl)cc2c1NC(=O)/C=C/c1ccc2c(c1)OCO2	none
COCCN(C(=S)Nc1cccc(OC)c1)C(C)c1cccs1 (stereo not drawn)	none
COc1cccc(CNC(=O)c2ccccc2-c2ccccc2)c1	none
CCN(CC(=O)NCc1ccc(F)cc1)CC(=O)Nc1cc(S(=O)(=O)N(C)C)ccc1C	none (no result: KCNK9 block, ANO1 block, Kir21 inh)
CCOc1ccc(Cc2c(Cl)nc(SC)nc2N(C)C)cc1	KCNK9 block -7.57, ANO1 block 25 | TMEM16A reconf inactive | TMEM16A Ca cntr inactive | Parental YFP cnt inactive | ClC-1 rat inh inactive
O=C(COc1ccc([N+](=O)[O-])cc1)N/N=C/c1cc([N+](=O)[O-])ccc1N1CCOCC1	none
CN1CCN(C2CCCCCC2)CC1	ANO1 block 25 | TMEM16A reconf inactive | TMEM16A Ca cntr inactive | Parental YFP cnt inactive | ClC-1 rat inh inactive
